Source: PubChem (National Center for Advancing Translational Sciences (NCATS))
A selection: hits, their analogues and other compounds. The true share with any hit is near 11%.
AMA1 RON2 block = inhibitors of Plasmodium falciparum AMA1-RON2 interaction; AlphaScreen AMA1-biotinylated RON2 peptide binding; Potency, µM (titrated, usually from 58.2 µM), inactives show at the top dose activity change, negative = inhibition, usual class: inhibitors; 360,000 tested, 0.2% active;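 further: 0% = vehicle wells and -100% = peptide control; nearly all actives have a fitted effect of over 45% in size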
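AMA1 (3D7) with his tag at 25 nM final met compounds first, then biotinylated RON2 peptide at 25 nM; detection used donor plus acceptor beads, 10 µg/mL apiece, read by AlphaScreen after 30 min at room temperature.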
Pf growth 96h = P. falciparum growth inhibition at 96 hour, primary screen for plastid delayed-death inhibitors; Potency, µM (highest dose often 28.7 µM), for inactives: at the top dose activity change, negative = inhibition, usual class: inhibitors; P. falciparum luciferase reporter growth, 96 h; 320,000 tested, 6.9% active; AID 504834
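Readout is luminescence from an integrated firefly luciferase in P. falciparum. Red cells, 2% hematocrit and 0.05% parasitemia final, were cultured with compound through two parasite generations (96 hours) at 37 C, 5% CO2.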
Pf growth 48h = P. falciparum growth inhibition at 48 hours (one generation); P. falciparum luciferase growth in erythrocytes, 48 h; Potency, µM (series often up to 28.7 µM), inactives show top-dose activity change, negative = inhibition, usual class: inhibitors; 310,000 tested, 5.9% active
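Parasite viability was followed by luminescence of a genomically integrated firefly luciferase. Cultures held 0.1% parasitemia at 2% hematocrit (final), incubated under 5% CO2 at 37 C.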
AmpC detergent = AmpC beta-lactamase inhibition with detergent present; Potency, µM (doses to about 114 µM), inactives show top-dose activity change, negative = inhibition, hits mostly inhibitors; 370,000 tested, 0.041% active; AID 485294; AmpC hydrolysis of nitrocefin, absorbance 480 nm, 0.01% Triton;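 further: 0% = no-compound wells and -100% = no-enzyme wells; nearly all actives have a fitted effect of over 25% in size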
Target sequence (P00811 whole entry, looked up): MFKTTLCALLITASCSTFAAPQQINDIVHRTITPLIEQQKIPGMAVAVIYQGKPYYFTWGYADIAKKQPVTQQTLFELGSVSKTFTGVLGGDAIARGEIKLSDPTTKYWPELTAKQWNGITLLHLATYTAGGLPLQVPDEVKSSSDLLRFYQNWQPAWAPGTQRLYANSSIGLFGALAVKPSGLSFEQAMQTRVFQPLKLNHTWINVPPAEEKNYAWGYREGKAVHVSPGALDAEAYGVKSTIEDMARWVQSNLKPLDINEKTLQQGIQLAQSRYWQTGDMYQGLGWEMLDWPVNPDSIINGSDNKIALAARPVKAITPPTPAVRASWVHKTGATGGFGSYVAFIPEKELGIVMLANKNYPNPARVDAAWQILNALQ
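20 mM phosphate pH 7.0 + 0.01% (detergent screen) or 0.0001% Triton X-100; 5.3 nM AmpC reagent; cpd preinc 15 min RT; nitrocefin (800 uM stock) to start; A480 q20 s × 4 min; Activity was normalised to no-enzyme and no-compound control wells.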
HCV inhibitor = inhibitors of hepatitis C virus infection; 340,000 tested, 3.4% active; Huh7.5.1 HCVcc-Cre infection, luciferase reporter, 44 h; Potency, µM (titrated, usually from 41.8 µM), for the others: at the top dose activity change, negative = inhibition, hits mostly inhibitors
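Antiviral activity was scored by luciferase reporter output from cells infected with HCVcc-Cre (~0.5 moi) in presence of compound, 44 h infection period, cells seeded 1,000/well 4 h prior.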
AmpC inh no detg = blocks E. coli AmpC beta-lactamase in detergent-free assay. P00811. AmpC nitrocefin hydrolysis, absorbance 480 nm, 0.0001% Triton. Potency, µM (titrated, usually from 57.1 µM), without a hit: at the top dose activity change, negative = inhibition, most hits filed as inhibitors. 330,000 tested, 0.52% active. AID 485341;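 further: plate controls were no compound for no effect and no enzyme for full effect; nearly all actives have a fitted effect of over 20% in size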
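20 mM phosphate pH 7.0 + 0.01% (detergent screen) or 0.0001% Triton X-100; 5.3 nM AmpC reagent; cpd preinc 15 min RT; nitrocefin (800 uM stock) to start; A480 q20 s × 4 min; Activity was normalised to no-enzyme and no-compound control wells.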
Numbers without * were called inactive; ? = inconclusive; / = no result given; [ ] = another dose, or the depositor's remark. The call rests on the fitted dose curve; in most records, active means well fitted curve in the direction sought with a large enough effect; inconclusive means small, poorly fitted or top-dose-only effect, or another doubt; inactive means no such curve, though single readings can be large; an effect the other way counts as inactive or inconclusive. Unless noted, on the % scale 0 is the no-effect control and ±100 the full control effect; potency means the concentration at half of the fitted maximal effect.

SMILES	AMA1 RON2 block	Pf growth 96h	Pf growth 48h	AmpC detergent	HCV inhibitor	AmpC inh no detg
CN(Cc1ccccc1)Cc1c(O)ccc2c(=O)c(-c3ccccc3)c(C(F)(F)F)oc12	/	/	/	-1%	/	/
O=C(c1cc(COc2ccc(F)cc2F)on1)N1CCN(C2CCCC2)C(=O)C1	1%	-12%	8.3µM*	-11%	-11%	106%
CC(C)=CCN1CCN(Cc2cccc3nonc23)CC1CCO (stereo unspecified)	5%	2.1µM*	4%	-5%	14%	-4%
Cc1ccccc1OCC(=O)Nc1ccc(S(=O)(=O)N2CCCC2)cc1	4%	?	?	-6%	?	?
COc1ccc(C[C@@H]2CN3C(=NC[C@@H]3C)N2C[C@H](C)NC(=O)c2ccc(C)c(Br)c2)cc1	-24%	2.6µM*	8.3µM*	7%	-3%	18%
Cc1ccc(-c2cc(C(F)F)nc(NCc3cccs3)n2)cc1	19%	2.6µM*	11%	?	?	-14%
CCn1c(C(=O)O)c(CC(=O)Nc2cccc(C(F)(F)F)c2)c2ccccc21	-4%	0.74µM*	-7%	1%	5%	-20%
CCOC(=O)N1CCC(N2C(=O)c3ccccc3C2Nc2cc(Cl)c(OC)cc2OC)CC1 (stereo unspecified)	-20%	?	13µM*	?	-5%	192%
COc1ccc(-c2coc3cc(O)cc(O)c3c2=O)cc1	0%	79%	111%	-7%	0%[8.37 µM]	-18%
Cc1ccc(N(CC(=O)NC2CCCCCC2)S(=O)(=O)c2c(C)nn(C)c2C)cc1	20%	12µM*	0%	?	-3%	41%
CNC(=O)c1ccc(Nc2nnc(-c3ccc(C)c(S(=O)(=O)NCC4CCCO4)c3)c3ccccc23)cc1 (stereo unspecified)	-17%	?	5.2µM*	-13%	?	131%
CCOC(=O)c1c(NC(=O)CN2CCN(C)CC2)sc(C(=O)Nc2ccccc2)c1C	17%	0%	13µM*	-6%	6.3µM*	222%
Cc1cc(C)c(NC(=O)c2cc(S(=O)(=O)N3CCC4(CC3)OCCO4)ccc2F)c(C)c1	/	/	/	-3%	/	/
Cc1cc(C(=O)Nc2c(C)n(C)n(-c3ccccc3)c2=O)c(C)o1	1%	71%	-19%	3%	14%	0.16µM*
Cc1ccccc1CNc1ncnc2cc(Cl)ccc12	0%	?	/	-15%	-60%	-19%
CC(=O)c1ccc(NC(=O)C2CCC(CNS(=O)(=O)c3cccs3)CC2)cc1 (stereo unspecified)	/	/	/	13%	/	/
CCOc1cc(/C=N/NC(=O)c2ccc(O)cc2)ccc1Oc1nc(Cl)ncc1F	18%	26%	?	-1%	-21%	-57%
Cc1cc(C)c(NC(=O)CSc2nc3c([nH]c4ccccc43)c(=O)n2C)c(C)c1	/	/	/	5%	/	/
COCCn1nnnc1CN1C2CCCC1CC(NC(C)=O)C2 (stereo unspecified)	-22%	13µM*	29%	?	-7%	-17%
CCOc1cc(NC(=S)Nc2cccc(OC)c2)c(OCC)cc1NC(=O)c1ccc(C)cc1	25%	36%	?	-1%	?	-24%
COc1ccc(Cl)cc1NCCC(O)c1ccc(F)cc1 (stereo unspecified)	-8%	-9%	-3%[0.00184 µM]	0%	7.1µM*	-8%
CCc1nn(CC(=O)NC2CC2)c(=O)c2cc3ccccc3n12	/	/	/	17%	/	/
Cc1cc(CN(C)C(=O)CC2C(=O)NCCN2Cc2ccc(F)c(F)c2)on1 (stereo unspecified)	-3%	24%	5%	0%	8%	7%
N#Cc1ccccc1NS(=O)(=O)c1ccc(N2CCCCS2(=O)=O)cc1	/	/	/	15%	/	/
N#C/C(=N/Nc1ccc([N+](=O)[O-])cc1)C(=N)N1CCCCC1	-5%	?	329%	-11%	3%	-36%
COc1ccc(Cl)cc1NC(=O)Cn1c(=O)n(Cc2ccc(F)cc2)c(=O)c2cccnc21	/	/	/	25%	/	/
